The panel holds about 83,000 compounds, 20% with a hit somewhere; the sample as a whole holds those more often.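 Percent growth is the endpoint: 0 to 100 indicates growth inhibition (40 means 60% inhibition), 0 means no net growth, and negative values indicate cell death.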 Activity calls are given as the source filed them. Rule for the calls: active = growth percent below 10; inactive = the rest.
Legend:
Test in all cases: NCI-60 one-dose screen, 48 h (100 = growth as untreated, 0 = no growth, -100 = all killed)
Conditions in all cases: 10 µM unless noted
SR leukemia = system: SR leukemia
RPMI-8226 leukemia = system: RPMI-8226 leukemia
OVCAR-8 ovarian = system: OVCAR-8 ovarian
OVCAR-5 ovarian = system: OVCAR-5 ovarian
OVCAR-4 ovarian = system: OVCAR-4 ovarian
OVCAR-3 ovarian = system: OVCAR-3 ovarian
HS 578T breast = system: HS 578T breast
NCI/ADR-RES ovarian = system: NCI/ADR-RES ovarian
SK-OV-3 ovarian = system: SK-OV-3 ovarian
IGROV1 ovarian = system: IGROV1 ovarian

Measured: growth

O=C(CN1CCCCC1)Nc1nc(-c2cc3ccccc3oc2=O)cs1
inactive: SR leukemia 89.5% | RPMI-8226 leukemia 106% | OVCAR-8 ovarian 98.3% | OVCAR-5 ovarian 104% | OVCAR-4 ovarian 95.3% | OVCAR-3 ovarian 111% | HS 578T breast 93.3% | NCI/ADR-RES ovarian 101%

COc1ccc(-c2nn(-c3cccc(Cl)c3)cc2-c2cc(-c3ccc(Br)cc3)nc(N)n2)cc1
inactive: SR leukemia 82% | RPMI-8226 leukemia 84.1% | OVCAR-8 ovarian 98.9% | OVCAR-4 ovarian 96% | SK-OV-3 ovarian 102% | IGROV1 ovarian 89.2% | OVCAR-3 ovarian 107% | HS 578T breast 99.7% | NCI/ADR-RES ovarian 99.8%

N#CSc1c[nH]c2cccc(/C=C/C(=O)/C=C(/C=C/c3cccc4[nH]cc(SC#N)c34)OB(F)F)c12
active: SR leukemia 6.43% | RPMI-8226 leukemia -6.08% | OVCAR-8 ovarian -26.1% | OVCAR-4 ovarian 7.06% | IGROV1 ovarian 3.87% | OVCAR-3 ovarian 2.33%
inactive: SK-OV-3 ovarian 78.7% | NCI/ADR-RES ovarian 25.7%

CCOC(=O)c1ccc2c(c1)nc(-c1ccccc1)n2C1CCCCC1
inactive: SR leukemia 62.9% | RPMI-8226 leukemia 63.7% | OVCAR-8 ovarian 89.5% | OVCAR-4 ovarian 102% | SK-OV-3 ovarian 36.7% | IGROV1 ovarian 106% | OVCAR-3 ovarian 108% | HS 578T breast 111% | NCI/ADR-RES ovarian 105%

Cc1[nH]c(C(=O)Nc2ccccc2OC2CCNCC2)c(Cl)c1Cl
inactive: SR leukemia 10.1% | OVCAR-5 ovarian 68.7% | SK-OV-3 ovarian 109% | IGROV1 ovarian 48.4% | NCI/ADR-RES ovarian 33.8%
active: RPMI-8226 leukemia -45.2% | OVCAR-4 ovarian -72.8% | OVCAR-3 ovarian -77.7% | HS 578T breast -19.1%

O=C(Nc1nc2cc(C(=O)N3CCN(C(c4ccccc4)c4ccccc4)CC3)ccc2o1)c1ccc(NC2CCCCC2)c([N+](=O)[O-])c1
inactive: SR leukemia 49.1% | RPMI-8226 leukemia 40.1% | OVCAR-5 ovarian 72.5% | OVCAR-4 ovarian 38.8% | SK-OV-3 ovarian 73.8% | IGROV1 ovarian 51.1% | OVCAR-3 ovarian 52.8% | HS 578T breast 76% | NCI/ADR-RES ovarian 35.3%

c1csc(-c2ccc(CNc3c4ccccc4nc4ccccc34)cc2)c1
inactive: OVCAR-5 ovarian 67.1% | OVCAR-4 ovarian 15.3% | SK-OV-3 ovarian 65% | IGROV1 ovarian 10% | HS 578T breast 60.6% | NCI/ADR-RES ovarian 11.2%
active: SR leukemia -43.7% | RPMI-8226 leukemia -44.4% | OVCAR-3 ovarian 9.5%

— PubChem BioAssay (NCI)
